From PubChem
This is a sample that favours compounds with a hit; in the whole collection about 3.2% have one here.
DENV2 CPE rescue: protects cells from dengue virus 2 cytopathic effect; CPE inhibition, % at 9.99 µM; 1.7% of 350,000 active; DENV2-infected cells, cytopathic effect rescue, plate reader; in the data active = CPE inhibition above about 20%, passing the limit was not always enough; inconclusive = no clear call, values can overlap the other calls; tested in BHK-21 cells;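 also: 0% = median of neutral control wells and 100% = median of positive control wells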
CaV13 FRET inh: Disruptors of the CACNA1D IQ motif to Ca2+-dependent inactivation inhibitor domain association, primary screening, Förster resonance energy transfer in intact living … | HEK cells, CFP/YFP FRET ICDI-IQ, plate reader, 10 min; percent FRET-ratio fall versus neutral wells | 0.098% of 340,000 active | AID 743397 | inhibition, % at 12.3 µM;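 active = mean replicate inhibition of at least 30% and at least 1% of replicates passing that level; inconclusive = only one of the two criteria is met; inactive = neither criterion is met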;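 also: 0% = median of the neutral control wells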
PGC1a acetyl inh: PGC1a acetylation modulation, inhibitor mode. U2OS PGC1a acetylation, AlphaScreen anti-acetyl-lysine; with virally co-expressed GCN5 acetyltransferase. inhibition, % at 15.6 µM. 0.17% of 350,000 active;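 active = every replicate shows inhibition of at least 40%; inconclusive = mean inhibition at least 40% but some replicate below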;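 also: 0% = neutral control wells and 100% = positive control wells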
ERAP1 inh: ERAP1 (human) enzyme inhibition | 0.15% of 340,000 active | inhibition, % at 10.7 µM | recombinant ERAP1, Leu-AMC fluorescence, 60 min;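 active = mean replicate inhibition of at least 30%, or all replicates individually reaching that 30% level; inactive = mean below 30% and not every replicate reaching it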;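 also: 0% = neutral control wells and 100% = L-leucinethiol positive control wells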
Target sequence (Q9NZ08 whole entry, looked up): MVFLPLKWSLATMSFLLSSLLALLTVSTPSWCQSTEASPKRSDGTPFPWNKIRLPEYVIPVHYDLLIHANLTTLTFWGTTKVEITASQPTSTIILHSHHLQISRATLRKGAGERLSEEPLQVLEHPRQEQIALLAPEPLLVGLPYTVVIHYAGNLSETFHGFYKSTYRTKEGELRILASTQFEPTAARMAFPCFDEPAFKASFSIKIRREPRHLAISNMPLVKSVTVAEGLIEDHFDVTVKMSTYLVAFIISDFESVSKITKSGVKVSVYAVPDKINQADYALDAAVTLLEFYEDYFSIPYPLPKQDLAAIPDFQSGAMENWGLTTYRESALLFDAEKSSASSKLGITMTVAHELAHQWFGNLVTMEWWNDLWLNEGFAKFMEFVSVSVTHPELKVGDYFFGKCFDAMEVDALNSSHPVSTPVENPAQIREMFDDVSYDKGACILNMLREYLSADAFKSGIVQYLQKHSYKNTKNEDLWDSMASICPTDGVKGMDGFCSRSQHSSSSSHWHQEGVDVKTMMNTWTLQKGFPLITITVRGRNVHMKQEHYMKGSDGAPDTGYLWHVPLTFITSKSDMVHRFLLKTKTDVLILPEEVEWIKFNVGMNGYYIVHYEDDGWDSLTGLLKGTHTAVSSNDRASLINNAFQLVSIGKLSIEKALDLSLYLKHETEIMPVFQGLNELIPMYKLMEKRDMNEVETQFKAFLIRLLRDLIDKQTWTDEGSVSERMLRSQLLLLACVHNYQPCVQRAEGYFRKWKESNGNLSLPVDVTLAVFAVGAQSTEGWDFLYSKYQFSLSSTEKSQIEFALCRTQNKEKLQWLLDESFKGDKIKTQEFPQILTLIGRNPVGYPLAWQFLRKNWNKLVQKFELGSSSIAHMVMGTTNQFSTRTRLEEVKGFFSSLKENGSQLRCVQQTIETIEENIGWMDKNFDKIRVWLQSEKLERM
rRNA inh HTS: selective bacterial rRNA inhibition in E. coli | E. coli WT GFP vs humanized-ribosome RFP mutants, fluorescence, 24 h; stronger effect = lower value; DMSO median 0, no signal -100 | GFP signal change (wild-type ribosome), % (no concentration beside the values) | 1.6% of 350,000 active;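 active = significant combined selectivity score with lowered wild-type GFP, culture density cut under 30%, mutant RFP and density less affected; inactive = any of these conditions unmet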
INS-1E GSIS act: GLuc luminescence reporter in INS-1E cells, primary screen for activators of glucose-dependent secretion of insulin. INS-1E GLuc reporter insulin secretion, 2-3 h. activation, % at 16.6 µM. 0.61% of 370,000 active. AID 743287;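 active = lowest replicate activation of at least 40%, so every replicate reaches that level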;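 also: 0% = median of neutral control wells and 100% = median of IBMX positive control wells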
* = called active by the depositor; ? = inconclusive; · = no result shown; ! = not confirmed by another sample.

SMILES	DENV2 CPE rescue	CaV13 FRET inh	PGC1a acetyl inh	ERAP1 inh	rRNA inh HTS	INS-1E GSIS act
Cc1c(C)c2c(OCC(=O)N3CCC[C@H]3C(=O)O)cc3c(c2oc1=O)CCC(C)(C)O3	-11	·	7	0	0	-4
CC(C)OCCCn1c(=N)c(C(N)=S)cc2c(=O)n3ccccc3nc21	·	45*	3	·	·	·
C/C=C/c1ccc([C@@H]2[C@@H](CO)N(C(C)=O)[C@H]2CN(CCC)C(C)=O)cc1	-8	·	-2	·	2	9
COC(=O)/C=C/c1ccc(-n2ccnc2)cc1	1	-5	·	2	-30*	20
C[C@@H]1CCCCO[C@H](CN(C)C(=O)c2ccccc2)[C@@H](C)CN([C@@H](C)CO)C(=O)c2cc(NC(=O)c3ccccc3)ccc2O1	-1	·	36	0	-15	-36
CC(C)N1C(=O)CCC1C(=O)O (stereo not drawn)	33*	-4	·	0	6	3
CC(C)CC#Cc1ccc([C@@H]2[C@@H](CO)N3CCCCN(S(=O)(=O)Cc4ccccc4)C[C@@H]23)cc1	22*	·	-8	1	5	-5
Cc1ccc(-c2nn(-c3ccccc3Cl)cc2C(=O)NCC2CCCO2)cc1 (stereo not drawn)	30*	-5	·	-2	-9	1
Cc1ccc(CN2C(=O)CN(S(C)(=O)=O)CC2(C)C(=O)NC(C)C)cc1 (stereo not drawn)	-3	-7	·	·	20	-1
CC[n+]1c(/C=C/N(C)c2ccccc2)oc2ccccc21	-1	-3	11	4	-19*	-37
O=C(c1ccccc1)N1CC2(C1)[C@@H](c1ccccc1)[C@@H](CO)N2Cc1ccccn1	21*	·	3	-2	-3	6
Cc1noc(C)c1NC(=O)N(C)C[C@@H]1Oc2ccc(NC(=O)NC3CCCCC3)cc2C(=O)N([C@@H](C)CO)C[C@H]1C	9	·	2	9	0	5
COc1ccc(NC(=O)N(C)C[C@@H]2Oc3ccc(NC(=O)NC4CCCCC4)cc3C(=O)N([C@@H](C)CO)C[C@@H]2C)cc1	-3	·	4	1	-2	-9
CCO[C@H]1OC(C(=O)N2CCN(Cc3ccccc3)CC2)=C[C@@H](c2ccc(C(F)(F)F)cc2)[C@@H]1CCCO	-6	-5	-16	1	-44	-52
CN1C(=O)C(c2cn(C)c3ccccc23)(c2cn(C)c3ccccc23)c2cc(F)ccc21	30*	-7	·	-3	12	8
CCCn1c(SCC(=O)N2CCCC2=O)nc2ccccc2c1=O	-2	-6	11	3	-7	46*
Cc1ccc(S(=O)(=O)Nc2ccc3c(c2)CC(=O)N([C@@H](C)CO)C[C@H](C)[C@H](CN(C)Cc2ccc(C(=O)O)cc2)O3)cc1	·	·	14	·	2	-2
CCC(CO)Oc1cc(NCc2cccc(O)c2)c2ncn(C(C)C)c2c1 (stereo not drawn)	-7	-5	0	-3	-1	9
CC(C)N(Cc1ccccc1)C(=O)COC(=O)c1cnc(Cl)c(Cl)c1	67*	-5	-13	-3	-38	·
C[C@@H]1CN([C@H](C)CO)C(=O)c2cccc(NS(=O)(=O)c3cccs3)c2O[C@@H]1CN(C)Cc1ccncc1	3	·	-1	-2	-4	8
CCN(c1ccccc1)S(=O)(=O)c1ccc2c(c1)N(C(C)=O)CCS2	4	-14	-8	-3	-26*	-1
COc1ccccc1NC(=O)CSc1nnnn1Cc1ccccc1	7	-8	-13	-3	-29*	-7
CCNC(=O)C[C@@H]1CC[C@H]2[C@H](COc3ccc(NC(=O)NC(C)C)cc3C(=O)N2C)O1	-6	·	6	1	1	11
Cc1noc(C)c1NC(=O)Nc1cccc2c1O[C@H](CN(C)S(=O)(=O)c1cccs1)[C@H](C)CN([C@H](C)CO)C2=O	1	·	18	-2	3	0
CC1CCN(CCOCCOc2ccc(Cl)cc2Br)CC1	4	-7	-10	-4	-30*	-7
SMILES	DENV2 CPE rescue	CaV13 FRET inh	PGC1a acetyl inh	ERAP1 inh	rRNA inh HTS	INS-1E GSIS act
CCCCNC(=O)C[C@@H]1C[C@@]2(C(=O)OC)CCCCC=C2N(CCC2=CCCCC2)C1=O	80*	-5	·	-2	-32	-17
COc1ccccc1C#Cc1ccc2c(c1)O[C@@H](CN(C)Cc1ccccc1)[C@H](C)CN([C@@H](C)CO)S2(=O)=O	-1	·	6	0	4	-11
CCN1CCS/C1=C\C=C\C1=[N+](CC)CCS1	0	84*	·	10	-32	-57
N#CCC(=O)Nc1ccc(C(=O)OCC(=O)Nc2ccc3ccccc3c2)cc1	-6	-15	5	1	-18*	-13
O=C(Nc1ccc2c(c1)OCO2)N1C[C@@H]2N[C@H](C1)C2c1ccc(C=Cc2ccccc2)cc1 (stereo partly drawn)	-3	·	-8	0	-60	89*!
Cc1ccc(-n2c(O)c(C=NC3CCS(=O)(=O)C3)c3ccccc3c2=O)c(C)c1 (stereo not drawn)	2	-4	57*	1	1	·
CC(=O)N1[C@@H](CO)[C@@H](c2ccc(-c3cccc(F)c3)cc2)[C@@H]1CNC(=O)C1CC1	7	·	-6	·	-4	-9
C/C=C/c1cnc2c(c1)C(=O)N([C@@H](C)CO)C[C@@H](C)[C@H](CN(C)C(=O)Nc1ccc(OC)cc1)O2	-3	·	-7	0	0	9
CCN(CC)CCN(C(=O)c1c(F)cccc1F)c1nc2cc(C)cc(C)c2s1	-5	-2	·	·	-31*	-1
Cc1ccc(-c2cc(C(=O)N/N=C/c3ccc(F)cc3)n[nH]2)o1	-1	-3	11	1	-24*	-9
O=C(CCN1CCCCC1)NCC[C@H]1CC[C@H](NC(=O)C2CC2)[C@@H](CO)O1	4	·	16	1	-1	10
C=C(C)C(=O)Nc1cccc(C2=NOC3(C2)C[C@@H](C(N)=O)N(C(=O)/C(C)=C/C)C3)c1 (stereo partly drawn)	0	-10	-8	4	3	-6
O=C(NN(Cc1ccccc1)Cc1ccccc1)c1ccccc1	7	-9	-7	2	12	49*
Cc1cnc(C)c(N2CCN(Cc3nc(-c4cccc(F)c4F)oc3C)CC2)n1	-6	-4	·	3	-16	-15
O=C(N/N=C/c1ccc2c(c1)OCO2)c1ccc(Cl)cc1Cl	-2	-7	-11	-1	0	58*
O=C(NCc1ccccc1)C(c1ccc(C(F)(F)F)cc1)n1c(=O)c(-c2cc3ccccc3[nH]2)nc2ccccc21 (stereo not drawn)	38*	-17	·	·	7	2
CCCNC(=O)N(C)C[C@@H]1Oc2cc(-c3cccnc3)ccc2S(=O)(=O)N([C@@H](C)CO)C[C@H]1C	-5	·	2	-3	5	0
CCC(=O)Nc1cc(-c2cc3ccccc3oc2=O)ccc1OC	1	-2	·	10	-8	1
CCCC(=O)Nc1ccc2c(c1)OC[C@H](C)N(C(=O)c1ccccn1)C[C@H](C)[C@@H](OC)CN(C)C2=O	-10	·	6	-5	0	-6
COCC(=O)N1CCC2(CC1)CN(Cc1cccc(OC)c1)[C@H](CO)c1c2c2ccc(OC)cc2n1C	·	·	·	·	9	0
OC[C@@H]1[C@H](c2ccc(Br)cc2)[C@@H]2CN(Cc3cncnc3)CCCCN12	5	·	-2	-1	9	9
COc1ccc2c3c([nH]c2c1)[C@@H](CO)N(Cc1ccccc1F)CC31CCN(C)CC1	9	·	-19	2	3	10
